Bioassay records as filed in PubChem.
Giardia FBPA inh: blocks Giardia fructose-bisphosphate aldolase activity | actives 0.71% (n = 290,000) | A8B2U2 | Potency, µM (doses to about 59.6 µM), for the others: top-dose activity, negative = inhibition, usual class: inhibitors | purified Giardia FBPA; also: potency is read from the fitted curve at half-maximal effect; % is scaled to controls: 0 for no effect and ±100 for the full control effect; nearly all actives have a fitted effect of over 55% in size
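40 nM FBPA preincubated 10 min at RT with compound (up to 57.5 uM final), then substrate plus GAPDH/TPI/NAD/arsenate coupling and diaphorase/resazurin added. Fluorescence read after 20 min at RT, 525/598 nm.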
Cycloheximide cs: counter-screen for Shiga toxin inhibitors: cycloheximide protein synthesis inhibition; cell reporter, cycloheximide protein synthesis inhibition counterscreen; max response, %; actives 12% (n = 300,000); AID 2314; in the data active = max response mostly above about 13%, no sharp cut-off; inactive = mostly below about 14%; also: read at 38.3 µM for the half of the compounds with a filed dose; 0% is about no effect
LmPK inhibitor: LmPK (Leishmania mexicana) enzyme inhibition; purified LmPK, Kinase-Glo ATP luminescence, 1 h; Q27686; actives 0.37% (n = 290,000); Potency, µM (highest dose often 57.5 µM), without a hit: at the top dose activity change, negative = inhibition, usual class: inhibitors; also: potency is read from the fitted curve at half-maximal effect; % is scaled to controls: 0 for no effect and ±100 for the full control effect
Target sequence (Q27686 whole entry, looked up): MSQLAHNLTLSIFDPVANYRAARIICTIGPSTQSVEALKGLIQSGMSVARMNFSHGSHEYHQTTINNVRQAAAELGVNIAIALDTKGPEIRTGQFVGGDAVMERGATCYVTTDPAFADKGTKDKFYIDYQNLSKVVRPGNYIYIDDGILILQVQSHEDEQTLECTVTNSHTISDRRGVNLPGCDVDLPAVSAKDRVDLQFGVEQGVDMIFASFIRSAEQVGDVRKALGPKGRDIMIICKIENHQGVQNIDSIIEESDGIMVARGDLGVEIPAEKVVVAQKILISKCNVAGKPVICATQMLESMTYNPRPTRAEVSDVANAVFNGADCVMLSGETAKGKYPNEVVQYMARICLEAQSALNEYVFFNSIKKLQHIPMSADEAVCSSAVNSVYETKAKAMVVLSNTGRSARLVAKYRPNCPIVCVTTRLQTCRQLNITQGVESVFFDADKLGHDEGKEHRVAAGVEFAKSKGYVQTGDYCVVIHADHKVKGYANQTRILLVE
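Purified LmPK (0.1 nM) converted ADP (0.1 mM) to ATP with PEP (0.5 mM) in imidazole buffer pH 7.2 with KCl and MgCl2, 1 h at room temperature. ATP was read by Kinase-Glo luminescence; data normalized to uninhibited and no-enzyme controls.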
Tb PYK inh: blocks Trypanosoma brucei pyruvate kinase | Q57TT1 | TbPYK enzyme, Kinase-Glo Plus ATP luminescence, 45 min | Potency, µM (top dose mostly 76.8 µM), for inactives: top-dose activity, negative = inhibition, usual class: inhibitors | actives 0.12% (n = 410,000) | AID 624173; also: potency is read from the fitted curve at half-maximal effect; % is scaled to controls: 0 for no effect and ±100 for the full control effect; nearly all actives have a fitted effect of over 50% in size
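TbPYK + substrate in 50 mM TEA pH 7.2, 100 mM KCl, 10 mM MgCl2, 0.05% BSA, 0.01% Tween-20; cpd pinned; ADP 130 uM final; 45 min RT; Kinase-Glo Plus 10 min; luminescence endpoint.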
Shiga inhibitor: inhibitors of Shiga toxin in Vero cells; Vero cells, Shiga toxin protein synthesis inhibition reporter; inhibition, % at 38.7 µM; AID 2315; actives 9.2% (n = 290,000); in the data active = inhibition mostly above about 28%, no sharp cut-off; inactive = mostly below about 43%; also: 0% is about no effect
RE007 growth inh: less growth of the S. pombe RE007 Vpr strain | S. pombe RE007 Vpr strain, BacTiter-Glo ATP luminescence, 24 h | Potency, µM (highest dose often 92.2 µM), without a hit: top-dose activity change, negative = less growth, hits mostly inhibitors | actives 0.21% (n = 360,000); active = well fitted falling curve with a large enough effect; inconclusive = small, poorly fitted or top-dose-only effect; inactive = no such curve, though single readings can be large or run the other way; also: potency is read from the fitted curve at half-maximal effect; % is scaled to controls: 0 for no effect and ±100 for the full control effect; nearly all actives have a fitted effect of over 50% in size
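Fission yeast RE007 carrying one integrated HIV-1 vpr copy, seeded at OD 0.01 in PMG+AL medium with 23 nL pinned compound. Grown 24 h at 30 degrees; viability read by BacTiter-Glo luminescence after 5 min.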
The depositor's hits bear a star; ? = inconclusive; / = no result given; + = active, no number; [ ] = remark or other dose. Many of the other results were omitted from the sample, so hits are more common in it than they were. Unless noted, calls follow the shape of the dose curve; as a rule, active = well fitted curve in the direction sought with a large enough effect; inconclusive = small, poorly fitted or top-dose-only effect, or another doubt; inactive = no such curve, though single readings can be large; an effect the other way counts as inactive or inconclusive.

SMILES	Giardia FBPA inh	Cycloheximide cs	LmPK inhibitor	Tb PYK inh	Shiga inhibitor	RE007 growth inh
O=C(NC(=O)N1CCN(c2ccc(F)cc2)CC1)c1ccccc1	-5.2%	19.7*	-7.2%	3.9%	32.4	5.3%
CSc1ccccc1NC(=O)c1cc(C)on1	-0.6%	44.5	0.4%	-15.2%	99.3	-11.2%
Cc1cc(C=C2C(=O)N(C)C(=O)N(C)C2=O)c(C)n1-c1ccccc1	0.7%	25.5*	-8.3%	2.6%	52.6*	7.6%
Cc1cccc(/C(N)=N/OC(=O)c2cccc3ccccc23)c1	/	20.6*	-6.4%	/	59.2*	/
CN(C)CCN(Cc1ccco1)C(=O)c1cc2c(s1)-c1ccccc1OC2	/	/	/	5.4%	/	/
Clc1nc(-c2ccccn2)nc2scc(-c3ccccc3)c12	8.3%	92.6*	-15.7%	1.1%	+	?
CC(C)(C)OC(=O)N1CCCN(C(=O)Nc2ccccc2)CC1	-3.7%	-2.4	-2.1%	2.7%	8.6	29.3%
COc1cc(C(CC(=O)NCc2ccccc2)N2Cc3ccccc3C2=O)cc(OC)c1OC (configuration not stated)	/	/	/	2.4%	/	/
CCOc1ccccc1OCCn1ncc2ccc(OC)c(OC)c2c1=O	6.8%	18.1*	-3.4%	-4.5%	26.8	10.4%
O=C(NCc1ccco1)C(c1ccco1)N(CCc1ccccc1)C(=O)Cn1nnc2ccccc21 (configuration not stated)	-0.8%	7.4	7.3%	?	17.9	12.8%
O=c1[nH]c2ccccc2nc1Cc1ccccc1	-15.0%	5.9	3.9%	4.4%	30.4	-10.9%
O=C(c1csnn1)N1CCC2(CC1)CCN(c1ccncc1)CC2	-6.0%	/	/	1.8%	/	/
CC(C)[C@H](NC(=O)c1ccccc1)C(=O)OCC(=O)c1ccccc1F	-0.2%	15.8*	-2.2%	-3.7%	20.2	-8.4%
CCOC(=O)c1c(C)[nH]c(C(=O)CSc2nccc(C)n2)c1C	1.0%	37.1*	-3.3%	2.5%	87.3*	-0.2%
O=C(Nc1ccccc1Cl)c1cc(C2CCCCN2C(=O)CCCc2ccccc2)on1 (configuration not stated)	/	/	/	-2.3%	/	-3.4%
COc1ccc(/C=N/NC(=O)c2ccccc2O)cc1Cn1cc(Cl)cn1	3.6%	15.7*	1.0%	-14.5%	42.6	11.6%
CC[C@H](C)[C@H](NC(=O)[C@H](Cc1ccc(O)cc1)NC(=O)[C@@H]1CCCN1C(=O)[C@@H](NC(=O)[C@@H](N)CCCCN)[C@@H](C)CC)C(=O)N[C@@H](CC(C)C)C(=O)O	2.1%	-3.5	/	/	2.3	/
O=C(NCc1nc2ccccc2[nH]1)C1=C[C@H](c2ccccc2)C[C@H](OCc2ccc(CO)cc2)O1	-29.5%	14.8*	1.0%	4.4%	28.9	8.0%
CCNc1nc(OC)nc(Oc2ccc(=O)[nH]n2)n1	/	/	/	-3.6%	/	/
COc1cc(NC(=O)C2CCN(S(=O)(=O)c3c(C)noc3/C=C/c3c(C)cc(C)cc3C)CC2)cc(OC)c1	/	/	/	2.7%	/	/
O=C(Nc1ccccc1F)c1ccc2ncsc2c1	7.9%	60.7*	-9.5%	-23.0%	148.6*	4.1%
COC(=O)C1(C(=O)OC)C/C=C\C/C=C\c2ccccc2[C@@H]1C[N+](=O)[O-]	-0.1%	/	/	/	/	/
CC(=O)Nc1cccc(-c2csc(C(O)c3ccccc3)n2)c1 (configuration not stated)	/	/	/	1.4%	/	10.3%
CCOc1nc(-c2ccccc2)ccc1-c1noc(-c2ccncc2)n1	19.3%	2.3	2.7%	-2.0%	9.2	12.9%
Cc1ccc(-n2nc(C)c(NC(=O)CCl)c2C)cc1C	4.2%	33.1*	-2.5%	-1.2%	101.3*	-2.3%
SMILES	Giardia FBPA inh	Cycloheximide cs	LmPK inhibitor	Tb PYK inh	Shiga inhibitor	RE007 growth inh
CN(C(=O)c1nn(C)c2c1COc1ccccc1-2)c1cccc(C(F)(F)F)c1	/	/	/	3.4%	/	/
Cc1ccc(C(=O)Nc2ncc(Cc3ccc(F)cc3)s2)o1	-3.7%	41.4*	-0.8%	-1.9%	156.4*	1.2%
COCCNC(=O)C(c1cccnc1)N(Cc1ccccc1)C(=O)Cn1nnc2ccccc21 (configuration not stated)	-0.1%	29.1*	-12.6%	1.4%	93.9*	11.1%
COc1cccc(C=NNC(=O)C(C)SC(C)C(=O)NN=Cc2cccc(OC)c2)c1 (configuration not stated)	/	/	/	-1.9%	/	9.0%
COc1cccc(-c2ccc(NC(=O)C3CCCN(Cc4cccc(C)n4)C3)cc2)c1 (configuration not stated)	/	/	/	-11.0%	/	7.6%
O=C(COc1ccc(Cl)cc1)Nc1ccc(C(=O)OCc2cc(=O)n3ccsc3n2)cc1	/	/	/	3.0%	/	/
COc1ccc(-c2nc3ccccc3nc2-c2ccc(OC)cc2)cc1	11.8%	-3.7	-2.0%	-4.9%	-1.6	-6.7%
O=C(Nc1ccc2c(c1)OCCO2)c1cc(-c2ccccc2)nc2ccccc12	2.5%	15.9	-7.2%	0.8%	-15.8	-8.4%
CCOC(=O)N1CCN(Cc2nc(N)nc(Nc3ccc(Oc4ccccc4)cc3)n2)CC1	-8.0%	14.6*	2.5%	-1.8%	23.5	-8.0%
O=C(NCc1nc2ccccc2[nH]1)C1=C[C@@H](c2ccccc2)C[C@@H](OCc2ccc(CO)cc2)O1	0.2%	5.8	9.6%	-6.3%	4.2	-17.8%
O=C1NC[C@@H](CCCCN2C[C@H](Cc3ccccc3)N(CCc3ccc(O)cc3)C(=O)C2=O)N(Cc2ccccc2)C1=O	/	/	/	-4.3%	/	-4.4%
O=C(O)C1CCCN(C(=O)/C=C/c2ccccc2)CC1 (configuration not stated)	/	/	/	-0.8%	/	7.7%
O=C(Nc1cccc2c1CCCC2)c1ccccc1F	-10.9%	22.5*	-1.5%	8.1%	44.1	-6.1%
Cc1cc(C)nc(Nc2ccc(N3CCOCC3)cc2)n1	-22.7%	17.1*	-11.2%	-21.3%	70.4	14.1%
CC(=O)Nc1ccc(NC(=O)c2cccc(S(=O)(=O)N3CCCCCC3)c2)cc1	/	/	/	-3.2%	/	-11.5%
O=C(COC(=O)c1ccc(Cl)nc1)c1ccc2c(c1)OCCO2	0.1%	44.2*	-7.0%	-2.8%	100.0*	-1.6%
O[C@@H]1CO[C@H]2C1OC[C@@H]2O (some centres not stated)	2.1%	-6.2	/	/	-4.3	/
CC(C)COc1ccc(/C(=N/O)c2ccccc2)cc1	-2.3%	29.7*	-3.4%	3.0%	38.3	3.5%
O=C(Nc1ccon1)c1sc2cc(F)ccc2c1Cl	12.3%	33.4*	-2.3%	-0.2%	75.4*	-0.4%
O=C(Nc1cccs1)Nc1ccccc1Br	-8.2%	30.1*	-1.8%	0.5%	46.7*	?
CCN(CC)C(=O)c1sc2c(c1C)c(=O)n(-c1ccc(Cl)c(Cl)c1)c(=O)n2Cc1cc(=O)n2ccccc2n1	/	/	/	0.7%	/	/
Cc1ccc(-n2c(C)cc(/C=C3\SC(=O)NC3=O)c2C)cc1	-22.6%	31.9*	1.0%	0.4%	83.3*	20.5%
COc1ccc(-n2c(C)cc(/C=C3\SC(=O)NC3=O)c2C)cc1	-22.8%	41.6*	-1.6%	-7.0%	58.3*	67.1%
C/C(=N\NC(=O)c1ccccc1Cl)c1ccccn1	?	28.3*	0.6%	-5.9%	85.0*	?
CCN(CC)c1nc(C(F)(F)F)nc2c1nnn2Cc1ccccc1	-6.9%	0.8	-2.0%	-1.7%	-3.1	1.5%
COc1ccc2c(c1OC)C(=O)N(c1nccs1)C2	-2.3%	33.7*	-16.3%	-5.1%	66.5	-29.9%
O=C(NCCn1cc(SCc2ccc(F)cc2)c2ccccc21)c1c(F)cccc1F	?	14.1*	9.4%	0.8%	25.2	-15.1%
